# Bioassay records as filed in PubChem BioAssay.
# Sampled rows, rich in hits. Any-hit rate of the full collection: about 3.1%.
# mTORC1 inh: Acumen qHTS Assay for Inhibitors of the mTORC1 Signaling Pathway in MEF (Tsc2-/-, p53-/-) Cells: Sytravon; Tsc2-/- p53-/- MEF, phospho-rpS6 immunofluorescence/PI, 24 h; Potency, µM (highest dose often 38.3 µM), for the others: top-dose activity change, negative = inhibition, actives largely listed as inhibitors; 44,000 tested, 0.78% active;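 note: plate controls were DMSO for no effect and rapamycin for full effect; nearly all actives have a fitted effect of over 50% in size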
#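 Tsc2-/-, p53-/- mouse embryonic fibroblasts (empty-vector line) exposed to compound 24 hrs at 37 C, fixed, immunostained for phospho-rpS6 and counterstained with propidium iodide. Acumen laser scanning gives % positive cells from Alexa 488/PI ratio, thresholded using 7.5 nM rapamycin; PI count gives viability.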
# PMP22 txn: Cell-based coincidence reporter assay to measure PMP22 gene transcription in S16 Pmp22-F2sN cells - Primary screen; 43,000 tested, 2% active; Potency, µM (series often up to 57.5 µM), without a hit: top-dose activity change, negative = inhibition, actives largely listed as inhibitors; S16 Pmp22-F2sN Schwann cells, FLuc/NLuc coincidence luminescence, 24 h; AID 1508649, 2021; active = clear falling dose curves in both reporters; inconclusive = both reporters move, but less clearly or upward; inactive = either reporter flat; the % is the NLuc reporter signal
#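 S16(c9) Schwann cells with FLuc/NLuc coincidence reporter in the Pmp22 3' UTR; compounds pin-transferred, 24 h at 37C. Dual-luciferase read: FLuc first, then NLuc after Stop&Glo, each 10 min at room temperature.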
# p53null 39C kill: qHTS Screen for Compounds that Selectively Target Cancer Cells with p53 Mutations: Cytotoxicity of p53 Null Cells at the Nonpermissive Temperature. H1299 p53-null (neo) cells, 39C, ATPlite viability, 24 h. 55,000 tested, 0.97% active. AID 904, 2007. Potency, µM (highest dose often 46.1 µM), without a hit: top-dose activity, negative = cell killing, actives largely listed as cytotoxic;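 note: 0% = DMSO only and -100% = full killing by 100 µM tamoxifen; nearly all actives have a fitted effect of over 50% in size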
#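 Luminescent ATP signal reported cell survival after H1299 lines (neo, p53 null; or p53 A138V) received up to 46 uM compound and 24 hr incubation at 39C.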
# p53null 32C kill: qHTS Screen for Compounds that Selectively Target Cancer Cells with p53 Mutations: Cytotoxicity of p53 Null Cells at the Permissive Temperature. 55,000 tested, 0.62% active. Potency, µM (titrated, usually from 46.1 µM), without a hit: at the top dose activity change, negative = cytotoxicity, most hits filed as cytotoxic. H1299-neo p53 null cells, ATP luminescence, 24 h, 32C;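 note: 0% = DMSO only and -100% = full killing by 100 µM tamoxifen; nearly all actives have a fitted effect of over 55% in size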
#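 H1299-neo (p53-null) cells, 600/well, were pre-incubated overnight at 37C, then exposed to compounds at up to 46 uM for 24 hr at 32C. Viability was measured as ATP content by luminescence, and AC50 values came from Hill fits.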
# SKOV3 invasion: Primary qHTS assay for Inhibitors of ovarian cancer metastasis using an organotypic tumor microenvironment (TME) model | SKOV3ip1-GFP adhesion/invasion on 3D omental model, fluorescence | Potency, µM (series often up to 45.8 µM), for the others: at the highest dose activity change, negative = inhibition, hits mostly inhibitors | 46,000 tested, 0.1% active;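 note: plate controls were DMSO wells for no effect and tomatine positive control wells for full effect; nearly all actives have a fitted effect of over 65% in size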
#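 Adhesion/invasion was scored as fixed GFP-labeled SKOV3ip1 cell counts (488/509 nm), normalized to DMSO and tomatine controls. Cancer cells in serum-free medium, with four compound doses (0.36-46 umol/L), sat 2 hr at RT then 16 hr at 37 C on a 48 hr fibroblast/mesothelial/ECM culture.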
# S16 F2sN tox: Cell viability qHTS assay in S16 Pmp22-F2sN cells. S16 Pmp22-F2sN Schwann cells viability, CellTiter-Glo, 24 h. Potency, µM (highest dose often 57.5 µM), without a hit: top-dose activity change, negative = cytotoxicity, hits mostly cytotoxic. 43,000 tested, 0.48% active. AID 1508642, 2021; note: nearly all actives have a fitted effect of over 65% in size
#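 S16 Pmp22-F2sN Schwann cells (500-1,000/well) in phenol-red-free DMEM with 10% FBS received 23 nL compound by pin tool for 24 h at 37 °C. Viability was then read as CellTiter-Glo luminescence after 15 min at room temperature.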
# * hit, by the source's call; i = inactive; ? = inconclusive; / = no result shown. Unless noted, calls come from the whole dose curve; as a rule, active = well fitted curve in the direction sought with a large enough effect; inconclusive = small, poorly fitted or top-dose-only effect, or another doubt; inactive = no such curve, though single readings can be large; an effect the other way counts as inactive or inconclusive. Unless noted, % is set by controls: 0 for no effect and ±100 for the full control effect; potency is the fitted concentration of half-maximal effect.
SMILES,mTORC1 inh,PMP22 txn,p53null 39C kill,p53null 32C kill,SKOV3 invasion,S16 F2sN tox
NC(=O)NN=Cc1ccc([N+](=O)[O-])o1,/,/,/,/,12%,/
CCCCOC(=O)c1cccc(NC(=O)c2cc3ccccc3o2)c1,17%,?,13µM*,10µM*,-25%,-15%
Cc1ccc(OCCCn2c(CCNC(=O)C3CCCCC3)nc3ccccc32)c(C)c1,-1%,-5%,-3%,-7%,3%,?
COc1ccc2c3n(c(=NC(=O)c4cccnc4)nc2c1OC)CCN3,/,/,/,/,-8%,/
COc1ccc2nc(NC(=O)c3nc(S(=O)(=O)Cc4ccccc4)ncc3Cl)sc2c1,9.3µM*,3µM*,?,-26%,?,5.6µM*
O=c1[nH]nc(Sc2ncc([N+](=O)[O-])s2)n1-c1ccc2c(c1)OCCO2,/,/,/,/,15µM*,/
COc1ccc(Nc2cc(C(=O)NCCCN3CCN(c4ccc(OC)cc4)CC3)c3ccccc3n2)cc1,?,?,14%,3%,i,?
CC(C)Nc1ncnc2c1cnn2-c1ccccc1,/,/,?,11µM*,/,/
CN[C@@H](C)C(=O)N[C@H]1CN(C(=O)CC(C)C)CC[C@H]2CC[C@@H](C(=O)NC(c3ccccc3)c3ccccc3)N2C1=O,/,/,/,/,-5%,/
Cc1ccc(-c2cn3c(n2)sc2cc(C(=O)NCCCN4CCCCCC4)ccc23)cc1,0%,?,-15%,7%,?,?
CCc1ccc(NC(=O)CSc2nnc3[nH]c(=O)cc(-c4ccccc4)n23)cc1,-3%,-18%,?,2.5µM*,3%,-12%
CC(C)(C)c1ccc(C(=O)Nc2onc3c2CCCC3)cc1,1%,-25%,?,16µM*,-4%,?
O=C(Nc1cccc(Br)c1)c1cccc(S(=O)(=O)N2CCCCCC2)c1,/,/,/,/,-1%,/
Cc1ccc(Sc2c(C)nn(C(=O)c3ccc(Cl)cc3)c2C)cc1,4%,-14%,9%,13%,-15%,-6%
Cc1cc(C)cc(OC(=O)c2cc(-c3ccc4c(c3)OCCO4)on2)c1,1%,-9%,32µM*,?,5%,4%
CCc1ccc(C2=CC(c3c(F)cccc3Cl)n3c(nc4ccccc43)N2)cc1 (stereo unspecified),0%,?,?,8.9µM*,2%,?
CCOc1ccc(CCNC(=O)CCCn2nc(C)c3sc4ccccc4c3c2=O)cc1OCC,0%,?,-23%,?,i,5%
Cc1oc(-c2cccc(Cl)c2)nc1CN1CCC(C(=O)NCCCN2CCN(c3ccc(F)cc3)CC2)CC1,0%,9.6µM*,0%,0%,i,10µM*
COc1ccc(CCNC(=O)c2ccc(Cn3c(=O)c4ccccc4n(Cc4cccc(F)c4)c3=O)cc2)cc1OC,4%,?,?,6%,i,-8%
Cc1ccc(-n2ncc3c(Nc4ccc(Oc5ccccc5)cc4)ncnc32)c(C)c1,1%,?,74%,25%,-10%,0%
COc1ccccc1NC(=O)CSc1nnc(-c2ccccc2C)o1,-2%,2%,4µM*,?,3%,0%
CCOC(=O)c1cc2c(=O)n3ccccc3nc2n(Cc2ccco2)c1=NC(=O)c1c(F)cccc1Cl,-21%,15µM*,-7%,-2%,-16%,?
O=C(O)c1ccc(Nc2ncc3c(n2)-c2ccc(Cl)cc2C(c2c(F)cccc2F)=NC3)cc1,/,/,/,/,11%,/
CCOc1ccc(-c2cn3c(n2)sc2cc(C(=O)NCCCN4CCCCC4)ccc23)cc1,2%,14µM*,-1%,-6%,11µM*,7.1µM*
COc1cccc(NC(=O)c2oc3ccccc3c2NC(=O)c2ccc(OC(C)C)cc2)c1,-5%,9%,13µM*,16µM*,-14%,-14%
SMILES,mTORC1 inh,PMP22 txn,p53null 39C kill,p53null 32C kill,SKOV3 invasion,S16 F2sN tox
Cc1cc(Nc2cccc(Cl)c2)nc2ccc(NC(=O)Cc3cccc(C(F)(F)F)c3)cc12,0%,?,?,-5%,?,-27%
CC[C@@H]1C(=O)N(C)c2cnc(Nc3ccc(C(=O)NC4CCN(C)CC4)cc3OC)nc2N1C1CCCC1,/,/,/,/,-17%,/
CCC=CC[C@H]1C(=O)CC[C@@H]1CC(=O)OC,/,/,/,/,1%,/
COc1cc2ncn(-c3cc(OCc4ccccc4C(F)(F)F)c(C(N)=O)s3)c2cc1OC,/,/,/,/,5%,/
O=C(CCCc1ccccc1)c1ccc2c(c1)OCCO2,/,/,13µM*,10µM*,/,/
CCN(CCO)C(=O)CC(c1ccccc1)c1cc(Br)ccc1O (stereo unspecified),/,/,-11%,-4%,/,/
CCN(CC)c1ccc(NC(=O)CSc2nc(-c3cccs3)cc(C(F)(F)F)n2)cc1,-14%,?,-23%,10%,-9%,0%
CCSc1oc(-c2cccs2)nc1S(=O)(=O)c1ccccc1,/,/,-16%,-3%,/,/
CCc1ccc(NC(=O)c2ccc3c(O)c(S(=O)(=O)c4ccccc4)c(=O)[nH]c3c2)cc1,-7%,17%,?,13µM*,2%,-3%
COc1ccc(OCC(O)Cn2c(=N)n(CCN3CCCCC3)c3ccccc32)cc1 (stereo unspecified),/,?,?,-6%,?,?
CC[C@]1(O)C[C@@H]2CN(CCc3c([nH]c4ccccc34)[C@@](C(=O)OC)(c3cc4c(cc3OC)N(C=O)[C@@H]3C45CCN4CC=C[C@](CC)([C@H]45)[C@@H](OC(C)=O)[C@]3(O)C(=O)OC)C2)C1 (stereo partly specified),/,/,/,/,-26%,/
CC(C)(C)c1ccc(C2=NC(C)(C)N(CC(=O)Nc3ccc(F)c(F)c3)C2=O)cc1,1%,?,13µM*,3%,i,-12%
COc1ccc(Cl)cc1NC(=O)CSc1nnc2[nH]c(=O)cc(-c3ccccc3)n12,-7%,?,10%,2.5µM*,-3%,2%
